Test system: PPARg:RXRa (NR concentration 180 nM, RXRa partner concentration 90 nM)
Experiment: PBM binding z-score (relative to random genomic background probes); higher = stronger binding; sequences stand for … in GC…GCGATTGACAGCGTAGAATGAAGG
Outline: (§1)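 Custom Agilent 4×180K protein-binding microarrays carried double-stranded probes, each with a 34-nt variable region. These regions held direct-repeat seeds, single-nucleotide variants, half-site ablations and random human genomic background sequences. Ligand-free nuclear receptor dimers were incubated on the arrays for 1 h, antibodies against each partner (one per run) detected binding, and scanned fluorescence was regression-normalized. Binding z-scores take the random background probes as reference.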

Sequence | PBM binding z-score
ATCGAAAGGTCGAAGGTGAGTATACCCACCCGAA | 4.53
TCTTGTAGATCAATAGAGGTTACGAAAGTGCGCT | 0.4
TCTTGTTGATCAAGCAGGTTAAGAAAGCCTGAGT | -0.685
CGTCCTAGGTCAAGGTCAGTGAAAGAGACTCGAA | 4.31
GGAACGAGTGCAAAGTTGATAGCATCTGTCGACG | 2.13
TCTAGTTGGTCTCGGAGGTCACACACGACGGGTA | 1.68
CTAACTAGGTCAGAACAGGACAGTGAAGGATGAT | 6.17
TCTTGTAGATCAACAGGAGTTTAAGAAAGATCGA | 0.0426
CGTCCACGGTCAATGCTAGGTCAGTGAAAGCATT | -0.0965
CCTTACGGGTCACTGACAGGTTAAAGCATTTGGA | 4.6
CCTAGTTGGTCAGGAGGTAACACACCGGATATGA | 0.902
ATAACGAGGGCAATGAGTTGATAGCACGGGTGGC | 1.8
GCGACTGGGGCATAGCAGGTTACCATAAGGTTGG | 1.02
TTACCAAGCTGAGCTGAGGTCGTTGATCCAACTC | -0.752
CGGCCAAGGTCAGAGAGGTCAGTGAATGCCGAGT | 3.72
GGGACTGGGGCAAAGCAGGTTACCATAAGGTTGG | 3.59
TCAGACAAGTGAAGGTAACTCAGGTACGCAGTCG | 0.548
GCTTGTAGATCACGGTTAAGAAAGACTAAGCTAA | -0.118
GTTAGTTGGTCAGTAAAAGGTCACACACCGGTCG | 3.42
TCATATAGGTAAACAGGTGAAAGTTCGTAAGTTA | 7.28

Sequence | PBM binding z-score
ACTAGTTGGTCAGGTGAGGTCACACACAATTCGG | 2.36
ATCGAAAGGTCGAAGGTGAGAATACCCACCCGAA | 4.6
TCTTCTAGATCAAAGGTTAAGAAAGCCGAAGCCT | 7.46
CCTTACGGGTCACGATGTTATAGCACGACGAGCG | 6.19
GGAATGAGGGCAAAGTTGATAGCATCTGTCGACG | 7.74
TCATATAGGTAATACAGGTGACAGTCGGCATCTA | 1.81
CCTATTAGTTGACCATAAAGGCAACCGAAGCTCG | 0.377
ATCTCTAGGTAAAGTTCCGTGAAAGATCGATAGA | 0.291
CATCGGAGGACAACAGGAGGTCAGAGCTGCCAGA | 0.842
CGTCAAAGTCCAACTAAGGTAACGTAAAGCACGC | 0.536
TTGCCTAGGTCATTCAGGGGCCAGTATAGAAAGC | 2.07
ATCTCTAGGTAAAGATAGTTCAGCGAATGCAAAT | 0.334
ATCTCTAGGTAAGACTCAGTTCAGTGAAGAACGC | -0.0322
AAACCAAGGTGATCGTGAGGTCGTTGATACTAAC | 0.386
GTACCAAGGTGAATAGATCGTTGATGAGTAGGCG | 0.853
CCTCGGAGGACAACAGGAGCTCAGAGCTGCCAGA | -0.107
CAAGCTAGGTCACAGAGGTCAAAGTCCGTGCGTA | 6.86
ACTTTTAGTTGACTTAGGGCAACCGATACGACGC | 0.9
TCTATTAGTTGAAGGGTAACCGACGAGTCCGTTT | 0.607

Test system: PPARg:RXRa 270nM:90nM, anti-RXR (NR concentration 270 nM, RXRa partner concentration 90 nM)
Experiment: as above
Outline: as §1

Sequence | PBM binding z-score
ATCGAAAGGTCGAAGGTGAGTATACCCACCCGAA | 5.13
TCTTGTAGATCAATAGAGGTTACGAAAGTGCGCT | 1.79
TCTTGTTGATCAAGCAGGTTAAGAAAGCCTGAGT | 1.11
CGTCCTAGGTCAAGGTCAGTGAAAGAGACTCGAA | 4.45
GGAACGAGTGCAAAGTTGATAGCATCTGTCGACG | 3.33
TCTAGTTGGTCTCGGAGGTCACACACGACGGGTA | 3.05
CTAACTAGGTCAGAACAGGACAGTGAAGGATGAT | 4.91
TCTTGTAGATCAACAGGAGTTTAAGAAAGATCGA | 1.19
CGTCCACGGTCAATGCTAGGTCAGTGAAAGCATT | 0.186
CCTTACGGGTCACTGACAGGTTAAAGCATTTGGA | 4.5
CCTAGTTGGTCAGGAGGTAACACACCGGATATGA | 1.08
ATAACGAGGGCAATGAGTTGATAGCACGGGTGGC | 1.31
GCGACTGGGGCATAGCAGGTTACCATAAGGTTGG | 0.684
TTACCAAGCTGAGCTGAGGTCGTTGATCCAACTC | -0.18
CGGCCAAGGTCAGAGAGGTCAGTGAATGCCGAGT | 4.34
GGGACTGGGGCAAAGCAGGTTACCATAAGGTTGG | 3.37
TCAGACAAGTGAAGGTAACTCAGGTACGCAGTCG | 2.26
GCTTGTAGATCACGGTTAAGAAAGACTAAGCTAA | -0.0332
GTTAGTTGGTCAGTAAAAGGTCACACACCGGTCG | 4.81
TCATATAGGTAAACAGGTGAAAGTTCGTAAGTTA | 6.52

Sequence | PBM binding z-score
ACTAGTTGGTCAGGTGAGGTCACACACAATTCGG | 2.68
ATCGAAAGGTCGAAGGTGAGAATACCCACCCGAA | 4.93
TCTTCTAGATCAAAGGTTAAGAAAGCCGAAGCCT | 8.19
CCTTACGGGTCACGATGTTATAGCACGACGAGCG | 5.77
GGAATGAGGGCAAAGTTGATAGCATCTGTCGACG | 7.45
TCATATAGGTAATACAGGTGACAGTCGGCATCTA | 2.52
CCTATTAGTTGACCATAAAGGCAACCGAAGCTCG | 0.275
ATCTCTAGGTAAAGTTCCGTGAAAGATCGATAGA | 0.898
CATCGGAGGACAACAGGAGGTCAGAGCTGCCAGA | 0.724
CGTCAAAGTCCAACTAAGGTAACGTAAAGCACGC | -0.0783
TTGCCTAGGTCATTCAGGGGCCAGTATAGAAAGC | 2.24
ATCTCTAGGTAAAGATAGTTCAGCGAATGCAAAT | 0.42
ATCTCTAGGTAAGACTCAGTTCAGTGAAGAACGC | 0.385
AAACCAAGGTGATCGTGAGGTCGTTGATACTAAC | 0.544
GTACCAAGGTGAATAGATCGTTGATGAGTAGGCG | 0.705
CCTCGGAGGACAACAGGAGCTCAGAGCTGCCAGA | -1
CAAGCTAGGTCACAGAGGTCAAAGTCCGTGCGTA | 6.52
ACTTTTAGTTGACTTAGGGCAACCGATACGACGC | 0.521
TCTATTAGTTGAAGGGTAACCGACGAGTCCGTTT | 2.8
